# Reference: PubChem BioAssay AID1220 (Sanford-Burnham Center for Chemical Genomics, 2008)
# Among all 190,000 compounds or so, about 1,300 (0.68%) were called active. Only a selection was taken, and actives are over-represented in it overall. Unmarked numbers belong to inactive results. Rule as the data show it: active = inhibition above about 50%; inactive = the rest.
# Molecular target: Mannose-6-phosphate isomerase (Homo sapiens) (UniProt P34949)
# Experiment: human PMI inhibitors, high substrate, primary screen, biochemical, fluorescence intensity, high mannose 6-phosphate (AID 1220)
# Conditions: recombinant PMI enzyme, coupled fluorescence intensity; at 20 µM; stronger effect = higher value
# Sequence of Mannose-6-phosphate isomerase (Homo sapiens) (P34949 whole entry, looked up): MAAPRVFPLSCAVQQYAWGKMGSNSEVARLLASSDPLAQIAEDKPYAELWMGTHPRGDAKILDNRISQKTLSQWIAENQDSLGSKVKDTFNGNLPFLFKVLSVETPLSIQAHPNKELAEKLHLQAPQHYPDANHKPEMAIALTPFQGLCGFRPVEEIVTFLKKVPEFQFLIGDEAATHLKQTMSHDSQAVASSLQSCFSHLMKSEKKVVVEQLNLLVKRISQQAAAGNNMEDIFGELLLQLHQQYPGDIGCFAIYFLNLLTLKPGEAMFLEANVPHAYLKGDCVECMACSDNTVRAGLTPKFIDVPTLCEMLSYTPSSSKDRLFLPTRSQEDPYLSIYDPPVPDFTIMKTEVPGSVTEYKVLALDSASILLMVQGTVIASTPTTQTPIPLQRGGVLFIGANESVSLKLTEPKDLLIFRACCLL
row,Compound,inhibition
1,COc1cccc(/C=N\NC(=O)C2C(=O)NCC2c2ccccc2)c1O (centres undefined),-17%
2,Cc1cccc(OCc2nnc(SCC(=O)Nc3ccc(C)c(C)c3)o2)c1,17.5%
3,CCS(=O)(=O)c1ccc(-c2csc(-c3ccccc3Cl)n2)c(Cl)c1Cl,5.5%
4,Cc1ccc(SC(C)C(=O)NCc2ccncc2)cc1 (centres undefined),11.4%
5,COc1ccc(C2C(C#N)=C(N)OC3=C2C(=O)CCC3)cc1OC (centres undefined),-4%
6,O=c1cnnc(Nc2cccc(F)c2)[nH]1,-14.5%
7,O=S(=O)(c1ccc(Cl)cc1)N1CCN(Cc2ccc(O)c3ncccc23)CC1,45.3%
8,O=C(NCc1ccccc1)NC1CCCCC1,5.5%
9,N#CC1=C2SCN(Cc3ccccc3)CN2C(=O)CC1c1cccs1 (centres undefined),67.2% (active)
10,CCOC(=O)c1c(-c2ccco2)csc1NC(=O)CSc1nnc(N)s1,9.8%
11,COCCCn1[nH]c2c3c(ccc2c1=O)C(=O)c1ccccc1C3=O,14.1%
12,FC(F)(F)c1cc(-c2cccs2)nc2nc(N3CCOCC3)sc12,-4.4%
13,O=C1COc2ccc(C(=O)COC(=O)Cc3ccccc3F)cc2N1,-2.3%
14,CCC(=O)N1CCc2cc(S(=O)(=O)NC(Cc3ccccc3)C(=O)NC3CCCCC3)ccc21 (centres undefined),-11.2%
15,CN1CCN(S(=O)(=O)c2ccc(NC(=O)c3csc4ccccc34)cc2)CC1,-13.4%
16,CC(=O)C1=C(C)OC(N)=C(C#N)C1c1cccc([N+](=O)[O-])c1 (centres undefined),56.7% (active)
17,O=C(CN(C(=O)CNC(=O)c1cccs1)c1ccc2c(c1)OCCO2)NC1CCCC1,4.5%
18,O=C(CCCSc1nc2ccccc2s1)NC1=NCCS1,1.7%
19,COc1nsnc1N1CCOCC1,-11.2%
20,COC(=O)c1cccc(C(=O)Nc2ccc(F)cc2)n1,2.8%
21,O=S(=O)(/N=C/c1c(O)ccc2ccccc12)c1cccs1,27.7%
22,CCOc1cc(N2CCOCC2)c(OCC)cc1NC(=O)COC(=O)[C@@H]1CCCN1S(=O)(=O)c1ccccc1F,53% (active)
23,CCN(CC)P(=O)(Nc1ccc(C)cc1Br)c1ccc(N(C)C)cc1NC(=O)c1ccco1 (centres undefined),53% (active)
24,CCCc1cc(=O)oc2cc(C)cc(O)c12,2.5%
25,O=C(NCc1ccc2c(c1)OCO2)Nc1ccc2nsnc2c1,26.7%
26,Cc1ccc(C)n1-c1ccccc1N1CCCCC1,-1.9%

row,Compound,inhibition
1,COc1ccc(C2C(C#N)=C(N)Oc3cc(C)n(CCN4CCOCC4)c(=O)c32)cc1OC (centres undefined),-0.4%
2,COc1cc(OC)cc(C(=O)NNC(=S)NCc2ccco2)c1,-10.1%
3,COc1ccccc1OC(C)c1nnc(SCC(=O)Nc2c(C)n(C)n(-c3ccccc3)c2=O)n1-c1ccccc1 (centres undefined),6.4%
4,CCOC1(NC(=O)c2ccccc2)C(C)=CC(=O)C=C1C,49.2%
5,Cc1ccc(S(=O)(=O)N2CCN(S(=O)(=O)N3CCCCC3)CC2)cc1,10.1%
6,CSc1ccc(/C=C/c2ccc3cccc(O)c3n2)cc1,17.3%
7,CCOc1ccc(NC(=O)c2ccc(NC(=S)NC3CCCCC3)cc2)cc1,52.6% (active)
8,Cc1c(N=Cc2ccc(O)c(Br)c2)cccc1[N+](=O)[O-],12.1%
9,CCn1c(SCC(=O)N/N=C/C(C)=C/c2ccco2)nnc1-c1ccccc1,43.3%
10,CO[C@H]1C=CO[C@@]2(C)Oc3c(C)c(O)c4c(O)c(c(C=NN5CCN(C6CCCC6)CC5)c(O)c4c3C2=O)NC(=O)C(C)=CC=C[C@H](C)[C@H](O)[C@@H](C)[C@@H](O)[C@@H](C)[C@H](OC(C)=O)[C@@H]1C,73.8% (active)
11,CCOC(=O)C1CCN(C(=O)Nc2ccc3nccnc3c2)CC1,49.9%
12,c1cncc(-c2cccnc2)c1,-2.8%
13,CC(=O)N1C(=O)c2cccc3cccc(c23)C(=O)N1C(C)=O,7.9%
14,CC1CC(NC(=O)c2ncn[nH]2)CC(C)(C)C1 (centres undefined),-12.5%
15,COc1ccccc1NC(=O)c1ccc(-c2ccccc2F)o1,-0.4%
16,CN1CCC(N2CCCC(C(=O)O)C2)CC1 (centres undefined),-1.5%
17,CCN1CCc2c(C#N)c(N3CCOCC3)nc(NCCO)c2C1,57.2% (active)
18,O=C(O)c1ccc(COc2ccc3ccccc3c2/C=C2/NC(=O)N(Cc3ccc(F)cc3)C2=O)cc1,52.7% (active)
19,CC(C)(C=O)C1=CC(=O)c2ccccc2C1=O,12.2%
20,COC(=O)C1=C(C)N(CCc2ccc(OC)c(OC)c2)C(=O)/C1=C\N(C)C,-13.2%
21,CCc1nn(C(C)C(=O)Nc2cccc(C)c2C)c(=O)c2cc3occc3n12 (centres undefined),6.9%
22,Cc1ccc(C)n1-c1ccc(C(=O)O)cc1,0.2%
23,O=C(c1cc2ccccc2o1)N1CCCC1,-0.3%
24,CCCc1c(O)nc(SCC(=O)NCCc2ccc(OC)c(OC)c2)[nH]c1=O,6.4%
25,Cc1ccc(C(=O)N/C(=C\c2cccs2)c2nc3ccccc3[nH]2)cc1,57.5% (active)
26,CCOC(=O)c1c(C)oc2c1C(=O)c1ccccc1C2=O,-16.2%

row,Compound,inhibition
1,COC(=O)c1cc(=O)n(Cc2cccs2)c(=Nc2ccc(F)cc2)s1,-2%
2,O=c1oc2c(O)c(O)cc3c(=O)oc4c(O)c(O)cc1c4c23,61.2% (active)
3,O=C(CCc1ccccc1)NNC(=O)C1CCCCC1,-4.6%
4,CC(=O)N(C)C1=C(N2CCOCC2)C(=O)c2ccccc2C1=O,33.1%
5,CCC(NC(=O)CCc1ccccc1)c1ccccc1 (centres undefined),0.5%
6,CCOC(=O)c1cc(C(=O)c2ccccc2O)cn2c(=O)c3c(C)c(C)sc3nc12,16.1%
7,O=C(O)CCNC(=O)/C(=C/C=C/c1ccccc1)NC(=O)c1ccccc1,-0.9%
8,N#Cc1c(N)n(CCNC(=O)c2ccc(Cl)cc2)c2nc3ccccc3nc12,16.9%
9,C=CCNC(=S)Nc1cccc2[nH]ncc12,52.5% (active)
10,O=C(Cc1c[nH]c2ccccc12)NCc1ccco1,7.4%
11,Cc1ccc2c(c1)N(CC(=O)N1CCN(c3nc4ccccc4s3)CC1)C(=O)C(C)O2 (centres undefined),0.6%
12,CN(C)c1ccc(C(=S)N2CCN(C(=S)Nc3ccc(Cl)cc3)CC2)cc1,-7.1%
13,CCN1C(=O)c2cccc3c(S(=O)(=O)NCc4ccccn4)ccc1c23,-3.8%
14,CN1CC=C2C(C#N)=C(N)C(C#N)(C#N)[C@H](c3ccoc3)[C@H]2C1,15.1%
15,CC(C)C[C@H](NC(=O)c1nc[nH]c1C(=O)NC(c1ccccc1)c1ccccc1)C(=O)OCc1ccccc1,15%
16,CN1CCc2c(C#N)c(N3CCCCC3)nc(NCc3ccccc3)c2C1,53% (active)
17,Clc1ccc(C2NCCc3sccc32)cc1 (centres undefined),10.9%
18,N#Cc1c(N)n(-c2ccccc2)c(=O)c2cc([N+](=O)[O-])ccc12,36.6%
19,CC(=O)c1ccc(N2CCN(C(=O)Nc3ccc(C)cc3)CC2)cc1,-1.7%
20,CC(C)c1onc(C(=O)NCc2cccs2)c1[N+](=O)[O-],-6.7%
21,CCn1cnc2cc(NCc3nc4ccccc4n3Cc3ccccc3)ccc21,50.6% (active)
22,Cc1c(CN2CCCCC2)c(O)n(CCCO)c(=O)c1C#N,52.1% (active)
23,CC(C)c1ccc(/C=N/Nc2cc(N3CCOCC3)nc(N3CCOCC3)n2)cc1,68.6% (active)
24,CCCCCCNC(=O)Nc1ccccc1,0.8%
25,CCOc1cc(CNc2ccc(S(N)(=O)=O)cc2)cc(Cl)c1OC,2.7%
26,CC(=O)N1C(=O)C2(C(C#N)=C(N)Oc3cc(C)oc(=O)c32)c2ccccc21 (centres undefined),11%

row,Compound,inhibition
1,CCOc1cc(NC(=S)NCC2CCCO2)c(OCC)cc1NC(=O)c1ccccc1F (centres undefined),53.9% (active)
2,COc1cc(NC2=CC(=O)CC(C)(C)C2)cc(OC)c1OC,9.2%
3,COc1ccc(NC(=S)N2CCC(C(O)(c3ccccc3)c3ccccc3)CC2)cc1,7%
4,Cc1ccc(Nc2ncnc3sc(C)c(C)c23)cc1,12.1%
5,CC1=CC(=O)C(C(C)C)=C/C1=N/OC(=O)c1cccc([N+](=O)[O-])c1,-0.5%
6,COc1ccc2nc(N=Nc3c(O)ccc4ccccc34)sc2c1,24.5%
7,COc1ccccc1NC(=O)Nc1ccc2[nH]c(=O)[nH]c2c1,6.1%
8,CCC(C)(C)NC(=O)C(c1ccccn1)N(C(=O)c1csnn1)c1ccc(C)cc1 (centres undefined),-1.6%
9,Cc1nn(C)c(C)c1CS(=O)(=O)c1ccccc1,2.6%
10,CCN1C(=O)c2cccc3c(NS(=O)(=O)c4ccc(NC(C)=O)cc4)ccc1c23,55.9% (active)
11,[O-]/C(=C(\C(=S)Nc1cccc2ccccc12)[n+]1ccccc1)c1ccc(Cl)s1,5.8%
12,Cc1ccc(-n2nnnc2Sc2nc([N+](=O)[O-])nn2C)cc1,18.5%
13,CCOC(=O)N1CCN(c2cc(N(C)CCO)c([N+](=O)[O-])c3nonc23)CC1,55.5% (active)
14,CCOC(=O)c1c(C)oc2c1c(C=NCc1ccccn1)c(O)c1ccccc12,32.6%
15,O=C(O)[C@H]1CCCC[C@H]1C(=O)Nc1cc([N+](=O)[O-])ccc1F,-7.1%
16,O=C(CN1C(=O)c2ccccc2C1=O)N1CCOCC1,7.3%
17,CCOc1cc(/C=C2\C(=O)N(CCc3ccc(OC)c(OC)c3)C(C)=C2C(=O)OC)ccc1O,50.6% (active)
18,O=c1cc(CO)oc(C(Nc2cccc(C(F)(F)F)c2)c2ccccn2)c1O (centres undefined),43.6%
19,CCOC(=O)Cc1csc(NC(=O)NC2(C(F)(F)F)Oc3ccccc3O2)n1,21.4%
20,CSc1ccc(/C=N/NC(=O)CN2CCN(Cc3ccccc3Cl)CC2)cc1,0.4%
21,Cn1ncc(N=Cc2ccccc2O)c1C(=O)Nc1ccccc1,16.9%
22,O=C(CN1CCC(C(O)(c2ccccc2)c2ccccc2)CC1)Nc1ccccc1,-1.7%
23,COc1ccc(C2CC(c3ccc(OC)cc3)n3nc(N)nc3N2)cc1 (centres undefined),10.5%
24,COC(=O)c1c(NC(=O)CN2C(=O)c3ccccc3C2=O)sc(Cc2ccc3c(c2)OCO3)c1C,1.6%
25,COc1ccc2c(c1)C1=NN(/C(C)=C/C(C)=O)C(c3ccc(F)cc3)C1CC2 (centres undefined),56.3% (active)
26,COc1cc(-c2nnc(SCC(=O)OC3CCCCC3)o2)cc(OC)c1OC,5.5%
